Compounds with a hit are over-represented: about 0.8% of the library has one in this group of screens.
Smad3 inh: Smad3 (human) transcription factor binding inhibition | P84022 | TR-FRET Smad3/Dy647-FoxH1 peptide binding, europium anti-His | inhibition, % at 25 µM | 88,000 compounds, 0.29% hits | AID 630;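 active means compounds that reduce the energy-transfer binding signal between the protein and its labelled peptide by more than half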
TNAP act mid DEA: human TNAP activation, intermediate phosphate acceptor. P05186. purified TNAP, CDP-star luminescence, 100 mM DEA, 30 min; hits give high values; scale: 0 levamisole-inhibited, 1 vehicle-only enzyme. activation factor at 20 µM. 64,000 tested, under 10 active;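 active means activation factor of at least 2 at 20 µM, relative to controls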
HePTP inh: blocks human HePTP tyrosine phosphatase; P35236; recombinant HePTP phosphatase activity, OD absorbance; inhibition, % at 20 µM; 110,000 compounds, 0.64% hits; AID 521; in the data active means inhibition above about 50%
Target sequence (P35236 whole entry, looked up): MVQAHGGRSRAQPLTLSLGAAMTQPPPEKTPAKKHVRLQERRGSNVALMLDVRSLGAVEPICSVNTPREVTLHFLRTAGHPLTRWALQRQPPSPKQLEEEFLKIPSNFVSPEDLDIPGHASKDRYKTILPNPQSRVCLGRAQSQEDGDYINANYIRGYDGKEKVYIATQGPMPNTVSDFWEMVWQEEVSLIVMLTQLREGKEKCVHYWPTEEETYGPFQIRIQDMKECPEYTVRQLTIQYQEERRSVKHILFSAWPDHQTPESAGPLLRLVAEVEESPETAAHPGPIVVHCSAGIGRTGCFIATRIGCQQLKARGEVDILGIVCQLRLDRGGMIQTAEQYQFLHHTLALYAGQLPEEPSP
Ec RNAP inh: blocks E. coli RNA polymerase transcription; fluorescence transcription assay; 62,000 compounds, 0.2% hits; AID 559; inhibition, %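 (tested at 10 µM)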; P0A8V2; in the data active means inhibition above about 20%
MT1-MMP txn act: activates MT1-MMP transcription | AID 750 | HT1080 MT1-MMP promoter luciferase reporter, luminescence, overnight; hits give high values | 86,000 compounds, 0.16% hits | activation factor at 10 µM;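 active means activation factor of at least 2 for MT1-MMP transcription at 10 µM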
A number is an active result; [ ] = dose if it differs, or a comment.

Results for O=C1/C(=C\c2ccc(-c3cccc([N+](=O)[O-])c3)o2)SC(=S)N1CCc1ccccc1 ?
HePTP inh: inactive

What do the screens show for `CC(C)c1ccc(NC(=O)CN(Cc2ccccc2)S(=O)(=O)c2ccccc2)cc1`?
HePTP inh: inactive

How did O=C(COc1cccc(Cl)c1)N/N=C/c1c(Br)cc(Br)c(O)c1Br do in these assays?
HePTP inh: inactive

What do the screens show for `CC(C)C(=O)Nc1ccc2oc(-c3ccc(C(C)(C)C)cc3)nc2c1`?
HePTP inh: inactive

Results for COc1ccc(CC(=O)N/N=C/c2ccc(-c3cc(Cl)ccc3C)o2)cc1 ?
HePTP inh: inactive

Results for O=C(Nc1cc(C(F)(F)F)ccc1Cl)C1CC(=O)N(c2ccc(F)cc2)C1 (centres undefined) ?
HePTP inh: inactive

Results for O=C(NC1CCS(=O)(=O)C1)c1c(NC(=O)C2COc3ccccc3O2)sc2c1CCCC2 (centres undefined) ?
Smad3 inh: inactive; TNAP act mid DEA: inactive; HePTP inh: inactive; Ec RNAP inh: 31.8; MT1-MMP txn act: inactive

Results for CCCCOc1ccc(/C=C2/C(=O)NN(c3ccc(C(=O)OCC)cc3)C2=O)cc1OC ?
HePTP inh: inactive

How did COC(=O)C1=NN(C(=O)c2cccc([N+](=O)[O-])c2)C(O)(c2ccccc2)C1 (centres undefined) do in these assays?
HePTP inh: 103.9

Results for c1ccc2sc(SCCOCCSc3nc4ccccc4s3)nc2c1 ?
HePTP inh: inactive

How did O=c1[nH]ncc2c3ccccc3n(Cc3ccccc3)c12 do in these assays?
TNAP act mid DEA: inactive; HePTP inh: inactive; Ec RNAP inh: inactive; MT1-MMP txn act: inactive

What do the screens show for `O=[N+]([O-])c1cc(/C=N\Nc2nccs2)ccc1O`?
Smad3 inh: 77.8; MT1-MMP txn act: inactive

How did O=C(Nc1cc([N+](=O)[O-])ccc1C(=O)NCc1ccco1)c1cccs1 do in these assays?
HePTP inh: inactive

What do the screens show for `CC(/C=C/c1ccccc1)=N\N=C1\NC(=O)C(Cc2ccccc2)S1` (centres undefined)?
HePTP inh: 104

What do the screens show for `CC(C)CC(=O)N1CCN(Cc2cccn2C)CC1`?
HePTP inh: inactive

What do the screens show for `O=C(NC(=S)NC1CCSC1=O)c1ccco1` (centres undefined)?
HePTP inh: 103

Results for COc1ccc(C(=O)Oc2ccc3c4c(c(=O)oc3c2)CCC4)cc1 ?
HePTP inh: inactive

What do the screens show for `COc1ccc(NC(=O)COc2ccc3ccccc3c2)cc1OC`?
HePTP inh: inactive

Results for CC(=O)Oc1ccc2c(c1)c(C(C)=O)c(C)n2-c1ccccc1 ?
HePTP inh: inactive

Results for Cc1c(Cl)cccc1-c1ccc(C(=O)Nc2cccc(Cl)c2Cl)o1 ?
HePTP inh: inactive

How did COc1ccc(C(=O)c2oc3ccccc3c2N)cc1 do in these assays?
Smad3 inh: inactive; TNAP act mid DEA: inactive; HePTP inh: inactive; Ec RNAP inh: inactive; MT1-MMP txn act: 2.3

What do the screens show for `N#C/C(=C/c1ccc([N+](=O)[O-])o1)C(=O)Nc1cccc(Br)c1`?
HePTP inh: 87

How did CN(C)Cc1c[nH]c2nc[nH]c(=O)c12 do in these assays?
Smad3 inh: 68

How did COc1cc(Br)cc(/C=N/NC(=O)COc2cccc(Cl)c2)c1O do in these assays?
HePTP inh: 98.9

Results for C=CCOc1ccc(/C=C2/C(=O)NN(c3ccc(C(=O)OCC)cc3)C2=O)cc1OC ?
HePTP inh: 60

Results for CCOC(=O)c1c2c(n(C)c1CO)C(=O)C(=O)c1ccc(Br)cc1-2 ?
HePTP inh: inactive

What do the screens show for `O=C(/C=C\c1ccco1)Oc1ccc(/C=N\NC(=O)c2cncc(Br)c2)cc1`?
HePTP inh: 58

Results for N#Cc1cc2c(nc1SCc1cccnc1)CCC2 ?
Smad3 inh: inactive; TNAP act mid DEA: inactive; HePTP inh: inactive; Ec RNAP inh: inactive; MT1-MMP txn act: inactive

How did O=C(O)CCN1C(=O)/C(=C/c2ccc(-c3ccc(Cl)cc3)o2)SC1=S do in these assays?
HePTP inh: 102

Results for O=C(/C=C/c1ccco1)Nc1ccc(O)c(-c2nc3ccccc3o2)c1 ?
HePTP inh: inactive

What do the screens show for `COc1cc(/C=C2/C(=O)NN(c3ccc(Cl)cc3)C2=O)cc(Br)c1O`?
HePTP inh: 92

What do the screens show for `O=C1c2ccccc2-c2cc([N+](=O)[O-])c([N+](=O)[O-])cc21`?
Smad3 inh: 52

Results for Nc1c(C(=O)c2ccccc2)oc2ccccc12 ?
Smad3 inh: inactive

Results for O=C(/C=C/c1ccco1)Nc1ccc(-c2nc3ccccc3s2)c(O)c1 ?
HePTP inh: 104

What do the screens show for `C=CCN1C(=O)/C(=C\c2ccc3ccccc3c2)SC1=S`?
HePTP inh: inactive

What do the screens show for `C/C(=N\NC1=NCCN1)c1cn(C2=NCCN2)nc1C`?
Smad3 inh: 93.2

How did Cc1ccc(/C=N/Nc2nc(Cl)c(Cl)cc2Cl)s1 do in these assays?
Smad3 inh: inactive; MT1-MMP txn act: 2

How did CC(=O)C(C(C)=O)c1c(Cl)c(O)c(O)c2c(C(=O)c3ccccc3)coc12 do in these assays?
Smad3 inh: inactive; TNAP act mid DEA: inactive; HePTP inh: inactive; Ec RNAP inh: 32; MT1-MMP txn act: inactive

What do the screens show for `Oc1ccccc1C(Sc1nc2ccccc2s1)Sc1nc2ccccc2s1`?
Smad3 inh: 78.0

Results for CC(=O)Nc1ccc(NC(=S)NC(NC(=O)c2cccc([N+](=O)[O-])c2)C(Cl)(Cl)Cl)cc1 (centres undefined) ?
HePTP inh: inactive

Results for O=C1N/C(=N/N=C/c2ccco2)SC1Cc1ccc(F)cc1 (centres undefined) ?
HePTP inh: inactive

Results for COc1ccc2oc(C(=O)c3ccccc3)c(N)c2c1 ?
Smad3 inh: inactive; MT1-MMP txn act: 2.1

Results for CCOC(=O)c1cnc2cc(-c3cccc(Cl)c3)[nH]n2c1=O ?
HePTP inh: inactive

How did O=C(NC(NC(=S)Nc1ccc(Cl)c(Cl)c1)C(Cl)(Cl)Cl)c1cccc([N+](=O)[O-])c1 (centres undefined) do in these assays?
HePTP inh: 103.7

What do the screens show for `Cc1ccc(-c2nc3nc4ccccc4nc3n2Cc2ccco2)cc1`?
Smad3 inh: 64.3; TNAP act mid DEA: inactive; HePTP inh: inactive; Ec RNAP inh: inactive; MT1-MMP txn act: inactive

Results for Cc1ccc(C(=O)Nc2sc3c(c2C#N)CCCCC3)cc1C ?
Smad3 inh: inactive; MT1-MMP txn act: 2.3

What do the screens show for `Cc1ccccc1NC1CC(C)N(C(=O)c2ccccc2)c2c(C)cccc21` (centres undefined)?
HePTP inh: 103.0

Results for O=C1C=CC(=O)c2c1c(-c1ccccc1)nn2-c1ccccc1 ?
HePTP inh: 70.7
